# Potency and affinity values are given separately.
# Test system: Escherichia coli
# Conditions: Concentration 32 ug.mL-1;; ASSAY_TEST Inhibition of Bacterial Growth; detection method Absorption (OD600); MEDIA CAMHB; plate type 384well; NBS; CORNING #3640; time 18 hr
row,SMILES,Inhibition [%]
1,CCc1nnc2c(=O)n(CC(=O)Nc3cccc(C#N)c3)c3ccccc3n12,1.69
2,COc1cc(OC)c(NC(=O)Cn2nc3c(Oc4ccc(C)cc4)nccn3c2=O)cc1Cl,-4.58
3,CCOC(=O)N1CCN(C(=O)CCc2nnc3c4cc(-c5ccc(F)cc5)nn4ccn23)CC1,2.2
4,O=C(Cn1nc2c3sc(N4CCCC4)nc3ncn2c1=O)Nc1cccc(Br)c1,2.84
5,O=C(Cn1nc2nc(Nc3ccc(F)cc3)ccn2c1=O)NCc1ccc(F)cc1Cl,-1.86
6,O=C(Cn1nc2n(Cc3ccc(F)cc3)c(=O)c3ccccc3n2c1=O)Nc1ccc2c(c1)OCO2,-3.01
7,O=C(Cn1nc2c(Sc3ccccc3)nccn2c1=O)Nc1ccc2c(c1)OCCO2,-0.55
8,COc1cccc(CNC(=O)CSc2nnc3c(=O)n(-c4ccc(F)cc4)ccn23)c1OC,2.01
9,Cc1cc2nn(CC(=O)Nc3cc(F)ccc3C)c(=O)n2c(Nc2ccc(C)c(F)c2)n1,-8.01
10,Cc1cccc(Oc2nccn3c(=O)n(CC(=O)N4CCN(c5ccc(F)cc5)CC4)nc23)c1C,-6.71
11,COc1ccccc1-n1ccn2c(SCC(=O)Nc3ccc(F)cc3F)nnc2c1=O,0.2
12,CC(C)c1nnc2c(=O)n(CC(=O)Nc3ccc(C#N)cc3)c3ccccc3n12,-7.65
13,CCOc1ccc(C(=O)CSc2nnc3c(=O)n(-c4ccc(F)cc4)ccn23)cc1,1.42
14,O=C(CSc1nnc2c(=O)n(-c3ccc(Br)cc3)ccn12)Nc1ccc(F)cc1,-1.5
15,O=C(Cn1nc2c3cc(-c4ccc(Cl)cc4)nn3ccn2c1=O)NCc1ccccc1,4.95
16,CC(C)c1nnc2c(SCC(=O)N3CCN(c4ccccc4F)CC3)nc3ccccc3n12,-6.39
17,Cc1ccc(C)c(Cn2nc3ccc(-c4ccc(C)c(C)c4)nn3c2=O)c1,-0.08
18,CCOc1ccccc1NC(=O)Cn1nc2c(N3CCN(c4ccccc4)CC3)nccn2c1=O,-3.13
19,CCOc1ccc(NC(=O)Cn2nc3c(Sc4ccccc4)nccn3c2=O)cc1,-2.95
20,Cc1nnc2ccc(S(=O)(=O)N(Cc3ccccc3F)c3ccc(F)cc3)cn12,-7.33

row,SMILES,Inhibition [%]
1,CCc1nnc2c(S(=O)(=O)N(Cc3cccc(OC)c3)c3ccc(F)cc3)cccn12,-8.61
2,O=C(Cn1nc2ccc(Sc3cccc(F)c3)nn2c1=O)Nc1cccc(Cl)c1,-4.86
3,O=C(CSc1nnc2c(=O)n(-c3ccccc3)ccn12)Nc1ccc(Br)cc1,-4.01
4,Cc1nnc2c(=O)n(CC(=O)Nc3ccccc3Cl)c3ccccc3n12,-2.02
5,CCc1ccc(N(Cc2cccc(C)c2)S(=O)(=O)c2cccn3c(C)nnc23)cc1,0.34
6,CC(C)NC(=O)CCn1c(=O)c2cc(Cl)ccc2n2c(=O)n(CC#N)nc12,-9.95
7,CCc1nnc2ccc(S(=O)(=O)N(Cc3ccc(F)cc3)c3ccccc3)cn12,-12.51
8,COC(=O)c1ccc(NC(=O)Cn2nc3ccc(C(=O)NCc4ccccc4)cn3c2=O)cc1,-2.38
9,CCCc1nnc2c(=O)n(CC(=O)Nc3ccc(NC(C)=O)cc3)c3ccccc3n12,-0.84
10,CCCCOc1ccc(-c2cc3c4nnc(SCC(=O)Nc5cccc(C)c5C)n4ccn3n2)cc1,-19.34
11,COc1ccc(NC(=O)Cn2nc3ccc(SC(C)(C)C)nn3c2=O)cc1OC,2.49
12,Cc1ccc(Oc2nccn3c(=O)n(CC(=O)N4CCN(c5ccc(F)cc5)CC4)nc23)cc1,1.45
13,COc1ccc(NC(=O)C(C)Sc2nnc3c(=O)n(-c4cccc(OC)c4)ccn23)cc1 (centres undefined),-9.09
14,COc1cccc(C(=O)CSc2nnc3c(=O)n(-c4ccc(F)cc4)ccn23)c1,2.2
15,COc1ccc2[nH]cc(C(=O)CSc3nnc4c(=O)n(-c5cccc(Cl)c5C)ccn34)c2c1,2.67
16,Cc1ccc(-c2ccc3nn(Cc4nc(-c5ccc(Cl)cc5)no4)c(=O)n3n2)cc1,0.55
17,COc1ccc(-c2cc3c4nnc(SCC(=O)Nc5cc(F)ccc5C)n4ccn3n2)cc1,-20.36
18,CCOC(=O)c1ccc(NC(=O)Cn2nc3ccc(-c4ccc(Cl)cc4)nn3c2=O)cc1,-1.44
19,Cc1cc(C)c(NC(=O)Cn2nc3c4c5c(sc4ncn3c2=O)CCCC5)c(C)c1,-5.83

# — ChEMBL document CHEMBL4513146, “CO-ADD screening of Karazin Kharkiv National University (Ukraine) compounds”
